Screens from PubChem BioAssay.
Cav3 T inh = Cav3.2 calcium influx blockers – cell-based, Fluo-4 calcium fluorescence, FDSS, MLSMR library, primary screen; B-score at 10 µM; Cav3.2-expressing cells; stronger effect = lower value; AID 449739, 2010; hit rate 4% among 100,000; Voltage-dependent T-type calcium channel subunit alpha-1H (Homo sapiens), O95180;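 active = single-dose well whose peak fluorescence ratio is a statistical outlier from its plate by either plate-standardised score or position-corrected B-score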
CYP2C19 inhib = blockers of cytochrome P450 2C19 activity – biochemical, luminescence, ADME assay, primary screen. hit rate 21% among 96,000. CYP2C19 Supersomes, luciferin-H EGE luminescence, 30 min. inhibition, % at 5 µM. AID 778, 2007. P33261;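 active = CYP2C19 inhibition above a set limit at 5 µM in the primary screen, cut at about 50% in these data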
Target sequence (P33261 whole entry, looked up): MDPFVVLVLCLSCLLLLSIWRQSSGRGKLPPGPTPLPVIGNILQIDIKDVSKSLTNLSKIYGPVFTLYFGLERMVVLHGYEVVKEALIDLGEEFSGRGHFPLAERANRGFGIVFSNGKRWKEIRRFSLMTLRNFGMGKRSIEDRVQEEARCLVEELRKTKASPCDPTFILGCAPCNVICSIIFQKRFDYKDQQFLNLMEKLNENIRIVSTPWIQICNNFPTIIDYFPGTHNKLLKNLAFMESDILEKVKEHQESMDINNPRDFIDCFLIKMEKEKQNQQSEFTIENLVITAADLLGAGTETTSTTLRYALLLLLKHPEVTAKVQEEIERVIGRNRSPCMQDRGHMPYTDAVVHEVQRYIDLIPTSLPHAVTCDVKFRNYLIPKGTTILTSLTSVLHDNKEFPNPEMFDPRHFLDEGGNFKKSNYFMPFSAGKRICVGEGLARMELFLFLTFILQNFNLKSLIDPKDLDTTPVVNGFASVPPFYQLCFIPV
CYP2C19 activ = human CYP2C19 activators, primary screen, biochemical, luminescence; activation factor at 5 µM; recombinant CYP2C19, luciferin-H EGE luminescence; stronger effect = higher value; 0 = fully inhibited enzyme, 1 = untreated enzyme; 96,000 tested, under 10 active; AID 1025, 2008; Cytochrome P450 2C19 (Homo sapiens), P33261;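 active = activation factor of at least 2 at 5 µM in the primary screen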
CYP2C9 inh = blockers of cytochrome P450 2C9 activity – biochemical, luminescence, ADME assay, primary screen | P11712 | CYP2C9 Supersomes, luciferin-H conversion | inhibition, % at 5 µM | hit rate 20% among 96,000 | AID 777, 2007;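 active = blocking of liver enzyme CYP2C9 beyond about 50% at 5 µM, limit read from the data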
CYP2C9 activ = human CYP2C9 activators, primary screen, biochemical, luminescence; recombinant CYP2C9, luciferin-H conversion; stronger effect = higher value; factor 1 = untreated enzyme, 0 = blocked; hit rate 1.4% among 96,000; activation factor at 5 µM;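 active = activation factor of 2 or more for CYP2C9 at a 5 µM dose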
Hits are given with their value; – = inactive; · = no result given. Shown are actives, neighbours in structure and some others; about 27% of the full set was active somewhere.

SMILES	Cav3 T inh	CYP2C19 inhib	CYP2C19 activ	CYP2C9 inh	CYP2C9 activ
Cc1cc(NC(=O)CN2CCC(n3nnc4cc(C(F)(F)F)ccc43)CC2)no1	–	78	–	86	–
COc1ccc(CNC(=S)Nc2cc(C)ccc2C)cc1	–	97.7	–	–	–
O=C(Cc1ccc(Br)cc1)N1CCN(c2ccccc2)CC1	–	99	–	88	–
COC(=O)c1ccc(C)c(NC(=O)CN(c2ccc3c(c2)OCO3)S(C)(=O)=O)c1	·	70	–	69	–
COC(=O)Cc1c(C)c2ccc(OC(=O)c3ccccc3)cc2oc1=O	–	–	–	–	–
COc1ccc(S(=O)(=O)Nc2ccccn2)cc1OC	–	–	–	–	–
CCCOC(=O)C1=C(C)NC2=C(C(=O)CCC2)C1c1cc(OC)ccc1OC (stereo not given)	–	66.7	–	77.7	–
CCC1CCCCN1CCCNC(=O)CC1Oc2ccc(C)cc2NC1=O (stereo not given)	–	–	–	–	–
COc1ccccc1C(c1nnnn1C(C)(C)C)N1CCN(Cc2ccncc2)CC1 (stereo not given)	·	79	–	89	–
Cc1ccc(NC(=O)c2ccc3c(c2)N(CC(=O)N2CCCCC2)C(=O)C(C)(C)O3)cc1	–	57.5	–	99.2	–
O=C(CN1C(=O)COc2ccccc21)N1CCc2ccccc2C1	–	·	·	·	·
Cn1ncc([N+](=O)[O-])c1C(=O)N1CCOCC1	–	–	–	–	–
CC(=O)Nc1ccc(CN2CCN(c3cccc(C(F)(F)F)c3)CC2)cc1	–	–	–	–	–
CC1=C(C(=O)Nc2ccc([N+](=O)[O-])cc2)C(c2cccc(C(F)(F)F)c2)NC(=S)N1c1ccccc1 (stereo not given)	-6.7	–	–	89	–
Cn1c(SCC(=O)Nc2ccc3nc(SCC(=O)N4CCCC4)sc3c2)nnc1-c1ccc(N)cc1	·	–	–	–	–
CCCOc1ccc(OCCNC2CCCC2)cc1	–	–	–	–	–
COc1cc(OC)c(NC2=NCCCCC2)cc1Cl	–	–	–	–	–
CCC(=O)Nc1ccccc1Nc1cc(C#N)c(C#N)cc1[N+](=O)[O-]	–	69	–	–	–
Cc1nn(-c2ccccn2)c2nc(-c3cccs3)cc(C(=O)NCc3ccco3)c12	–	61	–	86	–
CC(C)(C)NC(=O)C(c1ccccc1)N(C(=O)c1csnn1)C1CC1 (stereo not given)	–	–	–	–	–
CC1=CC(c2ccc(Cl)cc2)n2nc(NS(=O)(=O)c3ccc(C)cc3)nc2N1 (stereo not given)	–	–	–	70	–
Cc1ccc(C(=O)Nc2ccc(S(=O)(=O)N3CCc4ccccc4C3)cc2)o1	–	61	–	–	–
CC(=O)NC(CC(C)C)C(=O)NC(CO)C(=O)NC(CCC(=O)O)C(=O)NC(C)C(=O)NC(CC(C)C)C(N)=O (stereo not given)	–	·	·	·	·
COc1cc2c(cc1NC(=O)CSc1nnc(Cc3cccs3)n1Cc1ccco1)oc1ccccc12	–	58	–	84	–
CC(=O)NC1=NN(C(C)=O)C(c2cccs2)S1 (stereo not given)	–	·	·	·	·
SMILES	Cav3 T inh	CYP2C19 inhib	CYP2C19 activ	CYP2C9 inh	CYP2C9 activ
Clc1cccc2sc(-c3nnc(-c4ccccc4)o3)c(Cl)c12	–	·	·	·	·
C=C(C)CSc1nc(N)c(C#N)c(-c2ccc(C)cc2)c1C#N	–	–	–	50.0	–
c1ccc2sc(N3CCOCC3)nc2c1	–	–	–	–	–
O=C(NCc1ccccc1F)c1cccs1	–	59	–	–	–
Clc1c(CSc2nc3ccccc3o2)nc2sccn12	–	–	–	–	–
CN(C)c1nccc(N(Cc2ccccc2)Cc2ccccc2)c1C#N	-5.7	–	–	65	–
O=C(NCc1ccncc1)Nc1cccc(Cl)c1	–	89.8	–	81.2	–
CN1OC(CC(=O)O)N(c2ccc(Cl)cc2)C1=O (stereo not given)	–	–	–	–	–
O=S1(=O)c2ccccc2N=NN1Cc1cc(Cl)cc(Cl)c1	–	–	–	54	–
Cc1cc(NS(=O)(=O)c2ccccc2)cc(Cl)c1O	–	100	–	–	–
CCN(CCCNC(=O)CN(C)S(=O)(=O)c1cccc2nsnc12)c1cccc(C)c1	–	–	–	73.5	–
O=C(/C=C/c1ncc(C(F)(F)F)cc1Cl)OCc1ccccc1	–	–	–	–	–
CC(=O)c1sc(NC(=O)C(C)(C)C)nc1C	–	·	·	·	·
Cc1cccc(OCCNc2nc3c(c(=O)n(C)c(=O)n3C)n2C)c1	–	–	–	–	–
O=c1[nH]ncn2cccc12	–	–	–	–	–
Cc1csc(NC(=O)c2nc(-c3ccccc3)n(-c3ccccc3)n2)n1	–	–	–	75	–
O=C(NCc1ccco1)C1CCN(C(=O)c2cc3sccc3n2Cc2ccc(Cl)cc2)CC1	–	65	–	77	–
CC(NC(=O)COc1ccc(Br)cc1)C(=O)O (stereo not given)	–	–	–	–	–
Cc1ccccc1-n1c(=O)c2ccccc2n2nnnc12	·	58	–	–	–
COc1ccc(N2C(=O)C3CCCN3C2c2ccccc2Cl)cc1 (stereo not given)	–	–	–	–	–
COc1ccc(Cn2nnnc2C(C(C)C)N(Cc2ccco2)Cc2cccs2)cc1 (stereo not given)	-3.9	56	–	66	–
O=C(OC(C(=O)NCC1CCCO1)c1ccc(F)cc1)c1ccco1 (stereo not given)	–	–	–	–	–
Cc1nc(SCC(=O)c2cccc([N+](=O)[O-])c2)n[nH]1	·	–	–	–	–
O=C(COc1ccccc1)Nc1nc(-c2ccc(S(=O)(=O)N3CCOCC3)cc2)cs1	–	–	–	77.6	–
COC(=O)CN=C1OC(=O)N2C(=O)C3=C4[C@@H](C[C@H]5C(=O)N(c6ccccc6)C(=O)[C@H]5[C@H]4[C@@]12Cc1ccccc1)[C@H]1C(=O)N(c2ccccc2)C(=O)[C@H]1[C@H]3C	–	·	·	·	·
SMILES	Cav3 T inh	CYP2C19 inhib	CYP2C19 activ	CYP2C9 inh	CYP2C9 activ
COC(=O)Nc1ccc(C)c2nsnc12	·	–	–	–	–
Cn1ccc(C(=O)N2CCCc3ccccc32)n1	–	–	–	–	–
CCCOc1ccc(-c2nc(=S)[nH][nH]2)cc1	–	–	–	–	–
COc1ccc(-n2c(Cc3cccn3C)nnc2SCC(=O)NC2CCCC2)cc1	–	–	–	–	–
O=C(O)c1ccc(S(=O)(=O)c2ccc3c(c2)C(=O)N(Cc2ccco2)C3=O)cc1	–	–	–	–	–
CCOC(=O)CSc1nc2ccc(N3CCOCC3)cc2c(=O)n1Cc1ccccc1	–	76	–	83	–
O=C(N1CCOCC1)C1(c2ccccc2)CCCCC1	–	69	–	–	–
C=CCn1c(SCC(=O)NC(=O)NCc2ccco2)nc2sc(C)c(C)c2c1=O	–	–	–	–	–
CC1CCCC(N2CCN(C(=O)c3cccc(F)c3)CC2)C1 (stereo not given)	–	88.7	–	–	–
